The structures appear in SMILES notation. Out of some 360,000 compounds screened, about 7,300 (2%) were called active. Shown is part of a subset that was picked to be rich in actives. Unmarked numbers belong to inactive results. Cut-off read from the data, not from the text of the source: active = inhibition above about 50%; inactive = the rest.

A short description of this experiment: blockers of TWEAK-induced Fn14 reporter activity – luciferase reporter cells, uHTS, primary screen (AID 1159606). To be noted: TWEAK-stimulated Fn14 reporter cells, luciferase luminescence, 8 h; at 10 µM; active compounds read high. (A reporter such as luciferase makes a cellular process visible.)
Broadly, the inhibition is the relative decrease from the control value, in per cent. As for `CC1CCc2sc3nc(N4CCN(CCO)CC4)n4ncnc4c3c2C1` (stereo unspecified), the inhibition is -63.4%.

For the compound `C/C(=N/OC(=O)c1cccc(C(F)(F)F)c1)c1cnccn1`, the inhibition is -1.14%.

Take `Cc1nn(-c2ccccc2)c(C)c1NC(=O)CCl`: the inhibition was 6.77%.

In the case of `Cc1ccc(C(=O)CSc2ccccc2C(=O)O)cc1`, the inhibition is 53.3% (active).

As for `O=C(NCCc1ccccc1)c1cccc(NC(=O)c2ccccc2)c1`, the inhibition was -19.1%.

As for `COc1ccc(C(c2nnnn2C2CCCC2)N2CCN(C/C=C/c3ccccc3)CC2)cc1` (stereo unspecified), the inhibition was -2.02%.

As for `CSCCC(NC(=O)C1CCC(C)CC1)C(=O)NCc1ccco1` (stereo unspecified), the inhibition was -2.99%.

Turning to `Oc1ccc2nc(Cc3ccccc3)[nH]c2c1`, the inhibition was -12.2%.

Take `COc1cccc(CNc2nc(NCc3cccs3)nc3ccsc23)c1`: the inhibition was -13.7%.

With `Cc1nc2cc(NCc3cccs3)ccc2n1C`, the inhibition was -6.1%.

Turning to `COc1ccc(C(=O)N2CCCCC2c2cc(C(=O)Nc3ccccc3)no2)cc1` (stereo unspecified), the inhibition is -7.61%.

As to `CN(C)S(=O)(=O)N1CCN(c2ccc([N+](=O)[O-])cc2)CC1`, the inhibition is -16%.

Turning to `O=C(Nc1nnc(-c2ccc(F)cc2)s1)c1c(F)cccc1Cl`, the inhibition was 5.11%.

As to `CCCOc1ccc(C(=O)C(CCC(CNCC)C(=O)c2ccc(OCCC)cc2)CNCC)cc1` (stereo unspecified), the inhibition was 103% (active).

Take `Nc1nc(-c2sc3nc4c(cc3c2N)CCCC4)nc(N2CCOCC2)n1`: the inhibition was -10.3%.

Take `COc1ccc(C2(C)ON(c3ccccc3C(F)(F)F)C2=O)cc1` (stereo unspecified): the inhibition is -8.35%.

`CCCCc1ccc(NS(=O)(=O)c2cccc(C(=O)N3CCCN(C)CC3)c2)cc1`: the inhibition is 13.3%.

As to `CN1OC[C@@H]2CN(S(=O)(=O)c3cccc4ccccc34)[C@H](c3ccc(N4CCCCC4)cc3)C[C@@H]21`, the inhibition is -7.73%.

On to `COC(=O)C1[C@H]2SC(C)(C)C(C(=O)OC)N2C(=O)N1Cc1nc2ccccc2s1` (stereo partly specified), for which the inhibition is 10%.

In the case of `Cc1cc(C(=O)COC(=O)C2CC2)c(C)n1-c1ccc(F)cc1`, the inhibition was 95.2% (active).

For the compound `CCCS(=O)(=O)NC(=O)C1(C)CCCN(C(=O)c2cccs2)C1` (stereo unspecified), the inhibition was -4%.

As for `CCc1ccc(-n2c(SCc3cc(=O)n4cc(Br)ccc4n3)nc3[nH]ncc3c2=O)cc1`, the inhibition was 2.35%.

Turning to `O=C(CN1CCN(c2ccccc2F)CC1)c1ccc2c(c1)OCO2`, the inhibition was -7.75%.

For `CC(=O)c1cccc(NC(=S)N2CCN(S(C)(=O)=O)CC2)c1`, the inhibition is -22.1%.

`COc1cc([N+](=O)[O-])ccc1NC(=S)N1CCN(c2ccccn2)CC1`: the inhibition is -16.1%.

For `Cc1cc(NS(=O)(=O)c2ccc(NC(=O)c3cccnc3)cc2)nc(C)n1`, the inhibition is 14.2%.

Take `CC(C)(C)n1ncc2c(=O)n(Cc3c(Cl)cccc3Br)cnc21`: the inhibition was 3.93%.

Consider `CCOC(=O)[C@H]1Nc2ccc(Cl)cc2[C@@H]2[C@H]1C1CC(c3ccccc31)N2C(=O)OCc1ccccc1` (stereo partly specified), for which the inhibition is -23.5%.

With `C=CCn1c(=S)[nH]c2scc(-c3ccco3)c2c1=O`, the inhibition was 2.15%.

As for `CC(=O)c1cnn(-c2cc(Oc3ccc(F)cc3)ncn2)c1C`, the inhibition was 8.07%.

Take `CC(=O)c1ccc(N2CCN(CC(O)c3ccccc3)CC2)cc1` (stereo unspecified): the inhibition is 15.1%.

`CC1=NN(/C(=N\c2nnc(C)s2)Nc2ccccc2)[C@H](c2ccc(C)cc2)S1`: the inhibition is -7.27%.

Turning to `CCC(C)NCC(=O)Nc1ccc([N+](=O)[O-])cc1C(=O)Nc1ccccc1F` (stereo unspecified), the inhibition is 3.23%.

With `O=C(CCN1CCc2ccccc2C(O)(c2ccccc2)C1)c1ccc2c(c1)OCCO2` (stereo unspecified), the inhibition is 60.1% (active).

As for `CCCSC(=S)NC1CCS(=O)(=O)C1` (stereo unspecified), the inhibition was 78.9% (active).

For the compound `CC(=O)N1CCSc2ccc(S(=O)(=O)N3CCC(C)CC3)cc21`, the inhibition is 10.4%.

With `COc1ccc(OC)c(NC(=O)c2ccc3c(c2)CCN3S(C)(=O)=O)c1`, the inhibition is -3.45%.

For `N#CCCN(C(=S)Nc1ccc(Cl)c(Cl)c1)C1CCCCC1`, the inhibition was 7.89%.

As to `COc1ccc(C(=O)NC(C)CCc2ccccc2)c(OC)c1` (stereo unspecified), the inhibition is -8.93%.

In the case of `O=C(NCC(=O)N1CCN(c2ccccc2F)CC1)c1cccs1`, the inhibition is -8.04%.

On to `CC(C)NC(=O)N1Cc2cc(C(=O)NCC(F)(F)F)nc(-c3cccc(-c4cc5ccccc5o4)c3)c2[C@@H]1CCO`, for which the inhibition was 37.6%.

Take `Cc1cccc(C)c1NC(=O)CCS(=O)(=O)c1cccc2nsnc12`: the inhibition is -23.2%.

On to `O=C(Nc1ccccc1C(=O)N1CCOCC1)c1ccc(CSc2ccccc2)cc1`, for which the inhibition is -16.9%.

On to `O=C(Nc1nc2ccccc2s1)c1ccc2c(c1)OCO2`, for which the inhibition is 83.7% (active).

As to `CC(C)=CCCC1(C)C=Cc2c(ccc3c2[nH]c2cc(O)c(C)cc23)O1` (stereo unspecified), the inhibition is 67% (active).

`O=C(N/N=C/c1ccccn1)c1cccc(NC(=O)c2ccc(Cl)cc2)c1`: the inhibition was 9.71%.

On to `CC1CN(C(=O)CN2C(=O)NC(C)(c3ccccc3)C2=O)CC(C)O1` (stereo unspecified), for which the inhibition is 0.1%.

For `C=CCC[C@@H](Cc1ccc(F)cc1)C(=O)O[C@H](CNC(=O)[C@H](CC=C)CC(=O)N(CCO)Cc1ccccc1)c1ccccc1`, the inhibition was 36.5%.

As for `O=C(Cn1nnc2ccccc2c1=O)Nc1cc(C(F)(F)F)ccc1N1CCOCC1`, the inhibition was 1.74%.

On to `COc1ccc(Nc2cc(=O)oc3ccccc23)cc1`, for which the inhibition was 12.8%.

`CC(C)c1ccc2c(c1)c(SC(C)(C)C)c(CC(C)(C)C(=O)O)n2Cc1ccc(Cl)cc1`: the inhibition is 79.3% (active).

In the case of `CCCCOC(=O)c1ccc(NC(c2ccc(C)cc2)P(=O)(OC)OC)cc1` (stereo unspecified), the inhibition was 4.7%.

Regarding `C[N+](C)(C)CCNC(=O)c1c[nH]c2ccccc12`, the inhibition is -3.99%.

As to `Cc1ccc(NC(=O)c2ccco2)cc1`, the inhibition was -27.8%.

Turning to `COc1ccc(-c2cn3ccc(C)cc3n2)cc1`, the inhibition is 81.6% (active).

For the compound `CNC(=O)c1ccsc1NC(=O)c1ccc(S(=O)(=O)N2CCc3ccccc32)cc1`, the inhibition is 54.5% (active).

Turning to `Cc1noc(C)c1C(=O)NCC1COc2ccccc2O1` (stereo unspecified), the inhibition was -8.54%.

`NC(=O)C1CC(=O)N(c2ccc(OCC(=O)NCc3ccccc3)cc2)C1` (stereo unspecified): the inhibition is 32.7%.

In the case of `O=S(=O)(Nc1ccc(O)c2ccccc12)c1ccc(OC(F)(F)F)cc1`, the inhibition is 84.1% (active).

For the compound `Cc1ccc(N(CC(=O)NC2CCCCC2)C(=O)CCCC(=O)Nc2ccccn2)c(C)c1`, the inhibition is -5.23%.

With `NS(=O)(=O)c1ccc(NC(=O)COC(=O)c2c3c(nc4ccccc24)/C(=C\c2ccc4c(c2)OCO4)CCC3)cc1`, the inhibition was 55.8% (active).

Consider `CCN(CC)CCNC(=O)c1ccc(NS(=O)(=O)c2ccc3c(c2)OCCO3)cc1`, for which the inhibition was 2.79%.

Take `CC(=O)Nc1cccc(-c2cc(NC(C)=O)c3ncc(-c4ccccc4)n3c2)c1`: the inhibition is 89.2% (active).

Take `CCc1ccc2oc(-c3ccc(N)cc3)nc2c1`: the inhibition was 60.2% (active).

Turning to `CC(=O)Nc1ccc(C(=O)CSc2nnc(Cc3ccccc3)o2)cc1`, the inhibition was -13.6%.

For the compound `O=C(NCc1ccccc1)C(=O)NCC1OCCN1S(=O)(=O)c1ccc(Br)cc1` (stereo unspecified), the inhibition is -2.34%.

Take `OC[C@@H]1CN(Cc2ccc(F)cc2)C[C@H](n2cnc3c(NC4CCCC4)ncnc32)O1`: the inhibition is 0.72%.

With `COc1cc(C)c(CN2CCN(C(=O)CCC(=O)c3ccc(C)s3)CC2)cc1OC`, the inhibition is 11.6%.

For `O=C(NCc1cccnc1)c1cc(C2CCCN(C(=O)CCCc3ccccc3)C2)on1` (stereo unspecified), the inhibition is 0.68%.

Regarding `Cc1nc(N2CCN(c3ccccn3)CC2)c2c(C)c(C(=O)Nc3ccc(F)c(Cl)c3)sc2n1`, the inhibition is 66.9% (active).

On to `Cc1ccc2c(c1)N(CC(=O)N1CCC(O)CC1)C(=O)CO2`, for which the inhibition was 33.3%.

`Cn1ccc(=Nc2ccc(NC(=O)c3ccc(N=c4ccn(C)c5ccc([N+](=O)[O-])cc45)cc3)cc2)cc1`: the inhibition is 11.6%.

As for `COc1ccc(Oc2cn[nH]c2-c2ccc(OC)cc2O)cc1`, the inhibition is -3.87%.

As to `CCOC(=O)c1c(NC(=S)NC(=O)/C=C/c2cccs2)sc(C)c1C`, the inhibition was 20.2%.

For `CC(=O)c1cccc(-c2cnc3c(NC=O)cc(-c4cccc(C(=O)N(C)C)c4)cn23)c1`, the inhibition was 6.56%.

As to `CN(C)c1ccc2c(=O)[nH][nH]c(=O)c2c1`, the inhibition is -6.35%.

For `O=C(COc1cccc(F)c1)Oc1ccc(C(=O)c2ccccc2)cc1`, the inhibition was 10.4%.

`CCCc1[nH]nc2c1C(C1CC=CCC1)C(C#N)=C(N)O2` (stereo unspecified): the inhibition is 53.8% (active).

As for `O=C(COC(=O)c1ccccc1)c1ccc2c(c1)OCCO2`, the inhibition is 77.6% (active).

`Cc1cc(N2C(=O)c3ccc(C(=O)NCc4ccccc4)cc3C2=O)no1`: the inhibition is -3.3%.

Regarding `CN1CCN(S(=O)(=O)c2cccc(C(=O)Nc3cccc(S(N)(=O)=O)c3)c2)CC1`, the inhibition was 14.8%.

Consider `CC(C)Sc1ncnc2c1cnn2-c1ccccc1`, for which the inhibition was 15.4%.

As to `Clc1ccc(COn2c(-c3ccc(Cl)cc3Cl)nc3ncccc32)cc1`, the inhibition is 11.7%.

In the case of `CN(c1ccc(OCC(=O)OCC(=O)Nc2cccc([N+](=O)[O-])c2)cc1)S(=O)(=O)c1ccc(F)cc1`, the inhibition was -9.04%.

As for `O=C(CN1CCN(S(=O)(=O)c2ccc(Br)cc2)CC1)Nc1ccccc1C(=O)c1ccccc1`, the inhibition is -6.36%.

On to `Cc1cc(CNC(=O)C2CCC(=O)N(CCc3ccc(Cl)cc3)C2)no1` (stereo unspecified), for which the inhibition was 0.87%.

With `COC(=O)c1[nH]c2ccc(Br)cc2c1NC(=O)Oc1ccccc1`, the inhibition was 5.94%.

Consider `CC(=O)Oc1ccc(Cn2c(C)c(C(=O)NCc3ccc(C#N)cc3)sc2=O)cc1`, for which the inhibition was -2.94%.

Regarding `CCOc1cc(/C=C(/C#N)c2ccc(Cl)cc2)cc(Cl)c1OCC(=O)O`, the inhibition is 83.5% (active).

With `CN(CC(=O)Nc1ccc(Cl)c(C(F)(F)F)c1)C(=O)CCC(=O)c1ccccc1`, the inhibition is 7.71%.

With `Cc1ccc(-c2c(C)n([O-])c3c([n+]2=O)CCC3)cc1`, the inhibition is 19%.

The record behind these values is PubChem BioAssay AID1159606 (Sanford-Burnham Center for Chemical Genomics, 2016).
